Experimental data reported in PubChem BioAssay (Tox21).
Results filed as inconclusive are left out. Active and inactive are the calls of the source. Unless noted, calls follow the shape of the dose curve; as a rule, active = well fitted curve in the direction sought with a large enough effect in the repeat runs; inconclusive = weak or mixed curves; inactive = no such curve, though single readings can be large; an effect the other way counts as inactive or inconclusive.

How the values were obtained:
[1] = qHTS assay to identify small molecule antagonists of the glucocorticoid receptor (GR) signaling pathway - cell viability counter screen (AID 720693); also: nearly all actives have a fitted effect of over 55% in size
[2] = qHTS assay for identifying genotoxic compounds that show differential cytotoxicity against isogenic chicken DT40 cell lines with known DNA damage response pathways - Rev3 mutant cell line (AID 743014); also: nearly all actives have a fitted effect of over 55% in size; also: potency is read from the fitted curve at half-maximal effect
[3] = qHTS assay for identifying genotoxic compounds that show differential cytotoxicity against isogenic chicken DT40 cell lines with known DNA damage response pathways - Rad54/Ku70 mutant cell line (AID 743015); also: nearly all actives have a fitted effect of over 60% in size; also: potency is read from the fitted curve at half-maximal effect
[4] = target: Androgen receptor (Homo sapiens) (UniProt P10275); assay: qHTS assay to identify small molecule antagonists of the androgen receptor (AR) signaling pathway (AID 743035; active = well fitted inhibition curve with a large enough effect in the signal ratio in the repeat runs, not every such curve was filed as active; the % refers to the signal ratio)
Method in brief: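 HEK293 cells stably carrying UAS-beta-lactamase reporter, 2,000/well, given compounds plus R1881 agonist and incubated 16 h at 37C. LiveBLAzer B/G FRET substrate then added for 2 h at room temperature before fluorescence reading.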

[5] = target: Androgen receptor (Homo sapiens) (UniProt P10275); assay: qHTS assay to identify small molecule agonists of the androgen receptor (AR) signaling pathway (AID 743036; active = well fitted activation curve with a large enough effect in the signal ratio in the repeat runs, with a control signal flat, not every such curve was filed as active; the % refers to the signal ratio)
Method in brief: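 Cell-based FRET reporter assay: HEK293 line with a UAS-beta-lactamase construct, compounds added in DMSO, 16 h exposure at 37C, then 2 h substrate step at room temperature and fluorescence intensity read.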

[6] = target: Androgen receptor (Homo sapiens) (UniProt P10275); assay: qHTS assay to identify small molecule agonists of the androgen receptor (AR) signaling pathway using the MDA cell line (AID 743040; also: nearly all actives have a fitted effect of over 20% in size)
Method in brief: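 MDA-kb2 breast carcinoma cells carrying MMTV-luciferase (responsive to AR and GR), plated 5 h then treated 16 h with compounds at 37C, 0% CO2. Read-out was ONE-Glo luminescence after 30 min at room temperature.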

[7] = qHTS assay to identify small molecule antagonists of the androgen receptor (AR) signaling pathway using the MDA cell line - cell viability counter screen (AID 743041; also: nearly all actives have a fitted effect of over 45% in size)
Method in brief: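 MDA-kb2 AR-luc cells (MMTV-luciferase, AR/GR responsive) treated with compounds plus R1881 agonist for 16 h at 37C. CellTiter-Fluor added at 15.5 h; fluorescence read after 30 min in the same wells.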

[8] = qHTS assay to identify small molecule antagonists of the thyroid receptor (TR) signaling pathway (AID 743065); also: series mostly up to about 70 µM; nearly all actives have a fitted effect of over 55% in size
Method in brief: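 GH3.TRE-Luc rat pituitary cells (two TREs driving luciferase) were dosed with compound, then stimulated with 1 nM T3 (final) for 23.5 h at 37 C. ONE-Glo luminescence was the read-out, with CellTiter-Fluor fluorescence as the cytotoxicity counter-screen.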

[9] = system: thyroid hormone receptor (rat, GH3 cells); assay: qHTS assay to identify small molecule agonists of the thyroid receptor (TR) signaling pathway (AID 743066; calls by dose curve; also: potency is read from the fitted curve at half-maximal effect)
[10] = qHTS assay to identify small molecule antagonists of the estrogen receptor alpha (ER-alpha) signaling pathway - cell viability counter screen (AID 743074; calls by dose curve;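 also: HEK293 cells carrying ER-alpha-UAS-bla reporter stimulated with 17beta-estradiol; nearly all actives have a fitted effect of over 45% in size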)
[11] = qHTS assay to identify small molecule antagonists of the estrogen receptor alpha (ER-alpha) signaling pathway using the BG1 cell line - cell viability counter screen (AID 743081);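 also: compound given together with 17beta-estradiol as the ER stimulus; series mostly up to about 70 µM; nearly all actives have a fitted effect of over 45% in size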
Aromatase (Homo sapiens) = Aromatase (Homo sapiens) (UniProt P11511); assay: qHTS assay to identify aromatase inhibitors (AID 743083); also: series mostly up to about 70 µM; nearly all actives have a fitted effect of over 55% in size
[12] = qHTS assay to identify aromatase inhibitors - cell viability counter screen (AID 743084)
[13] = qHTS assay to identify small molecule antagonists of the androgen receptor (AR) signaling pathway - cell viability counter screen (AID 743033; also: nearly all actives have a fitted effect of over 45% in size)
[14] = qHTS assay to identify small molecule antagonists of the thyroid receptor (TR) signaling pathway - cell viability counter screen (AID 743064); also: nearly all actives have a fitted effect of over 50% in size; also: potency is read from the fitted curve at half-maximal effect
Method in brief: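 In rat pituitary GH3.TRE-Luc reporter cells co-exposed to compound and 1 nM T3 for 23.5 h, cytotoxicity was assessed with CellTiter-Fluor in the same wells, read by fluorescence.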

[15] = qHTS assay to identify small molecule antagonists of the estrogen receptor alpha (ER-alpha) signaling pathway using the BG1 cell line (AID 743080; calls by dose curve;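 also: BG1 cells stimulated with 17beta-estradiol alongside compound; nearly all actives have a fitted effect of over 25% in size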; also: potency is read from the fitted curve at half-maximal effect)
Method in brief: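 Endogenous full-length ER-alpha in BG1-Luc-4E2 cells drives a stably integrated 4×ERE luciferase gene; compounds were tested against 17beta-estradiol over 21.5 h, with luminescence and multiplexed viability fluorescence recorded.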

[16] = target: Estrogen receptor (Homo sapiens) (UniProt P03372); assay: qHTS assay to identify small molecule antagonists of the estrogen receptor alpha (ER-alpha) signaling pathway (AID 743069; active = well fitted curve in the direction sought with a large enough effect in the signal ratio in the repeat runs, not every such curve was filed as active; the % refers to the signal ratio)
Method in brief: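 HEK293 ER-alpha-UAS-bla GripTite cells, held overnight in 2% charcoal-stripped FBS, 5,000 cells/well, preincubated 4 h, then compound plus 17beta-estradiol for 18 h at 37C. Beta-lactamase read by LiveBLAzer B/G FRET substrate, 2 h at room temperature.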

[17] = target: Estrogen receptor (Homo sapiens) (UniProt P03372); assay: qHTS assay to identify small molecule agonists of the estrogen receptor alpha (ER-alpha) signaling pathway (AID 743075; calls by dose curve)
[18] = target: Estrogen receptor (Homo sapiens) (UniProt P03372); assay: qHTS assay to identify small molecule agonists of the estrogen receptor alpha (ER-alpha) signaling pathway using the BG1 cell line (AID 743079); also: nearly all actives have a fitted effect of over 20% in size; also: potency is read from the fitted curve at half-maximal effect
[19] = qHTS assay for identifying genotoxic compounds that show differential cytotoxicity against isogenic chicken DT40 cell lines with known DNA damage response pathways - wild type cell line (AID 743012); also: nearly all actives have a fitted effect of over 60% in size
Method in brief: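 Wild-type DT40 cells (300/well) exposed to compounds for 40 hours at 37 C/5% CO2. Viability read by CellTiter-Glo luminescence after 30 min at room temperature.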

Measured: Potency

Sequence of Androgen receptor (Homo sapiens) (P10275 whole entry, looked up): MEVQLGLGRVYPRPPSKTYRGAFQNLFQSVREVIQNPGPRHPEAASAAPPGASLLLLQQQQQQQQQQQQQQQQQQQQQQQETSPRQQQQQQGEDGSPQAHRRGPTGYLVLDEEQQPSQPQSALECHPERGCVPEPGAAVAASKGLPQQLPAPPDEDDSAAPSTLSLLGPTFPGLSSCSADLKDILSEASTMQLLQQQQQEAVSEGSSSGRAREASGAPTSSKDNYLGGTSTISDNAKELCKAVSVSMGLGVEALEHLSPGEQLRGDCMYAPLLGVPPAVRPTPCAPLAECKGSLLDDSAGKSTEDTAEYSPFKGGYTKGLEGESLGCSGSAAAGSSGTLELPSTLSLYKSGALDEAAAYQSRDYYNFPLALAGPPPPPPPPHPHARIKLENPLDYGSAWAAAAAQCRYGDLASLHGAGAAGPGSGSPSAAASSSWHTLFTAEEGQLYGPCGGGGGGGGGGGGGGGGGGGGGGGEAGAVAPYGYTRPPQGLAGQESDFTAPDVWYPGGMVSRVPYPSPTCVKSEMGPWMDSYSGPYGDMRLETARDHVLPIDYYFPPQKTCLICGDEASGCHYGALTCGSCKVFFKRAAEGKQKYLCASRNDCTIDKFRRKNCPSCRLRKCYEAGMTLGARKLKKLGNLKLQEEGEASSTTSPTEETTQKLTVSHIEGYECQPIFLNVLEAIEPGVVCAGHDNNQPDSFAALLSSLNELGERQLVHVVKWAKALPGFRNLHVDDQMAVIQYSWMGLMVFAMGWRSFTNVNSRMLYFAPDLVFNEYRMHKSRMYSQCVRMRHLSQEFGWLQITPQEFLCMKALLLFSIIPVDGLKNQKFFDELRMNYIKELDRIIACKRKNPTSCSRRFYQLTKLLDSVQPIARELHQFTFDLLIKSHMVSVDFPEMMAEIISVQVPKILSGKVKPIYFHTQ
Sequence of Aromatase (Homo sapiens) (P11511 whole entry, looked up): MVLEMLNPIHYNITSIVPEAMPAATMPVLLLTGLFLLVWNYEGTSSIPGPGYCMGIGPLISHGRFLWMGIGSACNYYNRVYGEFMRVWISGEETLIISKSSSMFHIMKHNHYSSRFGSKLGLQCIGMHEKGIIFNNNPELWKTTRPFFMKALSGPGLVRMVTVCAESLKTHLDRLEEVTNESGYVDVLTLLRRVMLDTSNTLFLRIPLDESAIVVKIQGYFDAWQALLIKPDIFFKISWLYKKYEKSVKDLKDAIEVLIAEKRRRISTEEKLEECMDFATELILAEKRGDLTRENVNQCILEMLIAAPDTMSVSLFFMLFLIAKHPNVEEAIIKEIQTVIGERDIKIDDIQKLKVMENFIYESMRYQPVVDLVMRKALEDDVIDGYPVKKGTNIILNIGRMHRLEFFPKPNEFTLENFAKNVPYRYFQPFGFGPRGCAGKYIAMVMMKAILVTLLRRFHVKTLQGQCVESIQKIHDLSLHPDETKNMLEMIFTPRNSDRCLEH
Sequence of Estrogen receptor (Homo sapiens) (P03372 whole entry, looked up): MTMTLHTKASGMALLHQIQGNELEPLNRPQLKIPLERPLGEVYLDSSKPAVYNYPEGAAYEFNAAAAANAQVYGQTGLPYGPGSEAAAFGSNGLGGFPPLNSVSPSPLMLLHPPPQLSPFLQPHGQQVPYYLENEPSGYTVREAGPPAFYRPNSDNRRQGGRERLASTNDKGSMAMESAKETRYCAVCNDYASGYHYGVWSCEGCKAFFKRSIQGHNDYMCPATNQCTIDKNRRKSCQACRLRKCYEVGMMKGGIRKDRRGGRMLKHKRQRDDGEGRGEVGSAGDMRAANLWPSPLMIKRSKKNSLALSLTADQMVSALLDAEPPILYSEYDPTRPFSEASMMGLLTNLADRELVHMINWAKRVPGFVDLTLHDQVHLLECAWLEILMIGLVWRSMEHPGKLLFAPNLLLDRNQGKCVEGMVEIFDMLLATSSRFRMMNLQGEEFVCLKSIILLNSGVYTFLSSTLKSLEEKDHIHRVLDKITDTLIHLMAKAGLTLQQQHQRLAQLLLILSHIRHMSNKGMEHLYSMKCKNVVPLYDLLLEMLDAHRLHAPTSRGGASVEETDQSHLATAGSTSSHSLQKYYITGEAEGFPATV

COC(C)(C)CC(C)=O
active: [2] 54.5 µM | [3] 61.1 µM
not listed: [13] | [14] | [15] | [16] | [17] | [18] | [19]
inactive: all other assays above

COC(=O)C(c1ccccc1Cl)N1CCc2sccc2C1 (centres undefined)
inactive: [1] | [13] | [14] | [9] | [10] | [15] | [11] | Aromatase (Homo sapiens) | [12]

CCNC(=O)C(C)OC(=O)Nc1ccccc1 (centres undefined)
not listed: [3] | [4] | [5] | [6] | [7] | [14] | [19]
inactive: all other assays above

O=Cc1ccccc1S(=O)(=O)O
active: [9] 68.5 µM
inactive: [1] | [2] | [3] | [13] | [14] | [8] | [10] | Aromatase (Homo sapiens) | [12]

CC(=O)c1ccc2ccc3ccccc3c2c1
active: [2] 60.8 µM | [18] 8.58 µM
not listed: [3] | [4] | [5] | [6] | [15] | [19]
inactive: all other assays above

CC(=O)Nc1ccc(OCCOCCOc2ccc(NC(C)=O)cc2)cc1
not listed: [1] | [4] | [5] | [6]
inactive: all other assays above

CCCCN=C(N)N=C(N)N
active: [15] 16.8 µM
not listed: [2] | [3] | [4] | [5] | [6] | [19]
inactive: all other assays above

C=C(C)C(=O)OCCOC1CC2CC1C1C=CCC21 (centres undefined)
inactive: [1] | [13] | [7] | [14] | [8] | [9] | [10] | [11] | Aromatase (Homo sapiens) | [12]

CCc1ccc(CC)cc1
not listed: [1] | [4] | [5] | [6] | [12]
inactive: all other assays above

CCO/C=C1\N=C(c2ccccc2)OC1=O
active: [3] 48.4 µM | [14] 68.3 µM
inactive: [1] | [7] | [9] | [10] | [11] | Aromatase (Homo sapiens) | [12]

O=S(=O)(O)c1cc(I)c(O)c2ncccc12
inactive: [1] | [13] | [7] | [14] | [8] | [9] | [10] | [11] | Aromatase (Homo sapiens) | [12]

C=CCN(CC=C)CC=C
inactive: [1] | [2] | [3] | [13] | [7] | [8] | [9] | [11] | Aromatase (Homo sapiens) | [12]

C=CCON/C(CCC)=C1\C(=O)CC(C)(C)C(C(=O)OC)=C1O
inactive: [1] | [2] | [3] | [13] | [7] | [8] | [9] | [10] | [11] | Aromatase (Homo sapiens) | [12]

NNC(=O)CCCCC(=O)NN
not listed: [4] | [5] | [6] | [7] | [11] | [14] | [19]
inactive: all other assays above

Cc1cc(C)c(C)c(C)c1
not listed: [1] | [4] | [5] | [6]
inactive: all other assays above

COc1cnc(NS(=O)(=O)c2ccc(N)cc2)nc1
not listed: [3] | [4] | [5] | [6] | [14] | [19]
inactive: all other assays above

CSC(=O)c1cccc2nnsc12
active: [2] 21.7 µM
not listed: [3] | [4] | [7] | [13] | [14] | [16] | [19]
inactive: all other assays above

N[C@H]1C(O)O[C@H](CO)[C@@H](O)[C@@H]1O (some centres undefined)
active: [18] 0.531 µM
not listed: [1]
inactive: all other assays above

CN(C)c1cc(NC(=O)CNC(C)(C)C)c(O)c2c1C[C@H]1C[C@H]3[C@H](N(C)C)C(=O)C(C(N)=O)=C(O)[C@@]3(O)C(=O)C1=C2O
not listed: [2] | [5] | [7] | [14] | [19]
inactive: all other assays above

CCCC(=O)C(CC)Sc1ccoc1C (centres undefined)
not listed: [2] | [3] | [7] | [14] | [19]
inactive: all other assays above
